Autofluor counter = counter-screen for toxin protease inhibitors: compound fluorescence; 360,000 tested, 3.1% active; fluorescence intensity (no concentration beside the values); compound autofluorescence counterscreen, microsphere flow cytometry; hits give high values; in the data active = fluorescence intensity above about 16000
BoNT-F LC inh = blocks Botulinum neurotoxin F light chain protease; Multiplex microsphere protease cleavage assay, flow cytometry; inhibition, % at 10 µM; 360,000 tested, 0.22% active; in the data active = inhibition above about 35%, passing the limit was not always enough; note: plate controls were buffer without enzyme for full effect and enzyme alone for no effect
BoNT A protease = blocks Botulinum neurotoxin A light chain protease; multiplex microsphere protease substrate cleavage, flow cytometry; inhibition, % at 10 µM; 360,000 tested, 0.17% active; note: plate controls were buffer without enzyme for full effect and enzyme alone for no effect
FBA Mtb inh = Mtb fructose-bisphosphate aldolase inhibition | 360,000 tested, 2.3% active | P9WQA3 | purified M. tuberculosis FBA, fluorescence read-out | AID 588726 | inhibition, % at 1 µM; in the data active = inhibition above about 27%;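 note: 0% = vehicle and 100% = reference inhibitor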
Anthrax LF prot = anthrax lethal factor protease inhibition; P15917; multiplex microsphere protease cleavage assay, LF; inhibition, % at 10 µM; 360,000 tested, 0.12% active; AID 588501; note: plate controls were buffer without enzyme for full effect and enzyme alone for no effect
Target sequence (P15917 whole entry, looked up): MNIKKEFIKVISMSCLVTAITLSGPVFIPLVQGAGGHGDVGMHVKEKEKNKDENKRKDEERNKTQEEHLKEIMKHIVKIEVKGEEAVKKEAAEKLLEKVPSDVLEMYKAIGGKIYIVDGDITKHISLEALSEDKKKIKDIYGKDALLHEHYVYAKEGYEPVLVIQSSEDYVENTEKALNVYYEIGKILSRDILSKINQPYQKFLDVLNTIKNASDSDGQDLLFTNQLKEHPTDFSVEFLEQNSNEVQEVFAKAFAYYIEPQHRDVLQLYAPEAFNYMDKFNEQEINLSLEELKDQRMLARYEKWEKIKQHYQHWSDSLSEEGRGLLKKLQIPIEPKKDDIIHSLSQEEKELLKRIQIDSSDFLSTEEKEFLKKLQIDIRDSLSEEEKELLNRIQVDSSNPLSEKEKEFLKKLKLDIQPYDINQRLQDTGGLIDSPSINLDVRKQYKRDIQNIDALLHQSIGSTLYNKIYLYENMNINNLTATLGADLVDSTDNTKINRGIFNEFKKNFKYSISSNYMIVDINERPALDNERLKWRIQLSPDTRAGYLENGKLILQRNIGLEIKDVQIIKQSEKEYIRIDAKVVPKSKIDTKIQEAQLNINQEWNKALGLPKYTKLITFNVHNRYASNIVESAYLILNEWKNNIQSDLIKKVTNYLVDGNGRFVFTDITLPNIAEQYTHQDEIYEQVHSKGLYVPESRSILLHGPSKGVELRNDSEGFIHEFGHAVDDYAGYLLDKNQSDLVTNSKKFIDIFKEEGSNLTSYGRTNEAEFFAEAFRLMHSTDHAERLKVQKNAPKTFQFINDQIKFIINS
GDH-TPI counter-1 = inhibits GDH-TPI coupling enzymes, artifact for Mtb FBA screen. GDH-TPI coupled enzyme counterscreen, NADH absorbance. inhibition, % at 4.8 µM. 360,000 tested, 1.2% active. AID 588335; in the data active = inhibition above about 30%;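 note: 0% = DMSO wells and 100% = wells lacking the enzyme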
Mtb FBA confirm = confirmation of M. tuberculosis fructose-bisphosphate aldolase inhibitors. shares compounds with FBA Mtb inh. purified M. tuberculosis FBA, fluorescence read-out. inhibition, % at 1 µM. 5,600 tested, 78% active; in the data active = inhibition above about 27%;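 note: 0% = vehicle wells and 100% = reference inhibitor wells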
GDH-TPI counter-2 = inhibits GDH-TPI coupling enzymes, flagging Mtb FBA hits; AID 652141; shares compounds with FBA Mtb inh; inhibition, % at 1 µM; 5,600 tested, 81% active; GDH-TPI coupled enzyme counterscreen, fluorescence; in the data active = inhibition above about 10%
Numbers without * were called inactive. Hits are enriched below; roughly 6.6% of the tested compounds scored in any of these assays. Cut-off read from the data, not from the text of the source, unless noted: active = inhibition above about 30%; inconclusive = no clear call, values can overlap the other calls; inactive = below that.

Results for O=C(C[C@@H]1C/C=C\C[C@@H](Cc2ccc(F)cc2)C(=O)OC[C@@H](Cc2ccccc2)NC1=O)N[C@H](CO)Cc1ccccc1 ?
Autofluor counter: 3452; BoNT-F LC inh: 2.4; BoNT A protease: 0.2; FBA Mtb inh: 0.0; Anthrax LF prot: -4.7; GDH-TPI counter-1: 2.7

How did CC(=O)Oc1ccc(-c2cccc(C(=O)N(C)c3ccc(O)cc3)c2)cc1 do in these assays?
Autofluor counter: 4649; BoNT-F LC inh: 1.7; BoNT A protease: -1.7; FBA Mtb inh: 5.3; Anthrax LF prot: -0.9; GDH-TPI counter-1: 8.3

What do the screens show for `C[C@]12c3[nH]c4cc(-c5ccco5)ccc4c3CCN1C(=O)[C@@H](CC(=O)NCc1ccco1)C[C@@H]2C(=O)N1CCCCC1`?
Autofluor counter: 3975; BoNT-F LC inh: -2.1; BoNT A protease: -0.1; FBA Mtb inh: 32.4*; Anthrax LF prot: -4.2; GDH-TPI counter-1: -1.4; Mtb FBA confirm: 117.0*; GDH-TPI counter-2: 70.3*

How did CCN(C(=O)COC(=O)CCCN1C(=O)c2cccc3cccc(c23)C1=O)C1CCS(=O)(=O)C1 (configuration not stated) do in these assays?
Autofluor counter: 5437; BoNT-F LC inh: 9.2; BoNT A protease: 3.2; FBA Mtb inh: 32.8*; Anthrax LF prot: 4.0; GDH-TPI counter-1: 17.4; Mtb FBA confirm: active; GDH-TPI counter-2: active

What do the screens show for `Cc1ccc(-c2cc(C(=O)NCCCN3CCOCC3)c3ccccc3n2)cc1`?
Autofluor counter: 4775; BoNT-F LC inh: 2.2; BoNT A protease: -0.1; FBA Mtb inh: 49.8*; Anthrax LF prot: inconclusive; GDH-TPI counter-1: 12.7; Mtb FBA confirm: 6.6; GDH-TPI counter-2: -4.8

How did COc1ccc(OC)c(-n2c(-c3ccc(S(C)(=O)=O)cc3)cc(C=O)c2C)c1 do in these assays?
Autofluor counter: 4242; BoNT-F LC inh: -10.1; BoNT A protease: 0.7; FBA Mtb inh: 1.7; Anthrax LF prot: -3.0; GDH-TPI counter-1: 10.9

How did COCCCNC(=O)COC(=O)c1ccc(-c2nc3ccccc3s2)s1 do in these assays?
Autofluor counter: 4380; BoNT-F LC inh: -0.2; BoNT A protease: -0.2; FBA Mtb inh: 79.4*; Anthrax LF prot: -4.5; GDH-TPI counter-1: 23.7; Mtb FBA confirm: 94.5*; GDH-TPI counter-2: 70.2*

How did O=C(CSc1nc(-c2cccs2)cc(C(F)(F)F)n1)NCCCN1CCOCC1 do in these assays?
Autofluor counter: 3545; BoNT-F LC inh: -8.6; BoNT A protease: 0.3; FBA Mtb inh: 0.2; Anthrax LF prot: 11.7; GDH-TPI counter-1: 10.1

How did Cc1ccc(N2CC(C(=O)NCCC(C)C)CC2=O)cc1 (configuration not stated) do in these assays?
Autofluor counter: 2439; BoNT-F LC inh: 14.2; BoNT A protease: 1.2; FBA Mtb inh: -0.4; Anthrax LF prot: -0.3; GDH-TPI counter-1: 6.0

What do the screens show for `Cc1ccc(CCNC(=O)c2coc3nc4ccccc4nc23)cc1`?
Autofluor counter: 2795; BoNT-F LC inh: -1.1; BoNT A protease: 1.8; FBA Mtb inh: 57.5*; Anthrax LF prot: -9.0; GDH-TPI counter-1: 10.4; Mtb FBA confirm: 99.1*; GDH-TPI counter-2: 72.2*

Results for Oc1ccc2ccccc2c1CNc1cnc2ccccc2c1 ?
Autofluor counter: 13127; BoNT-F LC inh: -6.1; BoNT A protease: 0.6; FBA Mtb inh: 49.9*; Anthrax LF prot: -2.9; GDH-TPI counter-1: 30.0; Mtb FBA confirm: -4.7; GDH-TPI counter-2: -5.5

What do the screens show for `CCC(CC)C(=O)Nc1cccc(C(=O)NCCc2ccccc2)c1`?
Autofluor counter: 4320; BoNT-F LC inh: -7.5; BoNT A protease: -1.3; FBA Mtb inh: 1.4; Anthrax LF prot: -1.6; GDH-TPI counter-1: 0.0

Results for c1ccn2cc(-c3ccc4c(c3)OCCO4)nc2c1 ?
Autofluor counter: 3395; BoNT-F LC inh: 6.5; BoNT A protease: 0.2; FBA Mtb inh: 79.7*; Anthrax LF prot: -2.3; GDH-TPI counter-1: 7.3; Mtb FBA confirm: 90.6*; GDH-TPI counter-2: 89.8*

Results for Cc1ccc(-c2cc(-c3ccccc3)c(C#N)c(N)n2)o1 ?
Autofluor counter: 4663; BoNT-F LC inh: -14.9; BoNT A protease: 11.4; FBA Mtb inh: 28.5*; Anthrax LF prot: 8.4; GDH-TPI counter-1: 8.9; Mtb FBA confirm: 148.4*; GDH-TPI counter-2: 125.3*

Results for CCOC(=O)Nc1ccc2c(COC(=O)CN(C)S(=O)(=O)c3ccc(C)cc3)cc(=O)oc2c1 ?
Autofluor counter: 3173; BoNT-F LC inh: 6.4; BoNT A protease: 1.7; FBA Mtb inh: 79.2*; Anthrax LF prot: 0.9; GDH-TPI counter-1: 12.9; Mtb FBA confirm: 41.2*; GDH-TPI counter-2: 23.0*

Results for COc1cc2[nH]c(-c3ccc(C)cc3)cc(=O)c2cc1OC ?
Autofluor counter: 3798; BoNT-F LC inh: -5.0; BoNT A protease: -0.2; FBA Mtb inh: 58.2*; Anthrax LF prot: -2.7; GDH-TPI counter-1: 25.1; Mtb FBA confirm: active; GDH-TPI counter-2: active

How did CCOc1ccccc1N1CCN(C(=O)C2=CC=CN3CCS(=O)(=O)N=C23)CC1 do in these assays?
Autofluor counter: 3830; BoNT-F LC inh: -2.4; BoNT A protease: 1.2; FBA Mtb inh: 0.0; Anthrax LF prot: -4.9; GDH-TPI counter-1: -1.0

What do the screens show for `Cn1c(=O)c2cc(NC(=S)NCc3ccccc3F)ccc2n1C`?
Autofluor counter: 3312; BoNT-F LC inh: 11.3; BoNT A protease: 0.7; FBA Mtb inh: 57.1*; Anthrax LF prot: 11.3; GDH-TPI counter-1: 8.2; Mtb FBA confirm: 17.8; GDH-TPI counter-2: 11.8*

How did CCNC(=O)CC1C(=O)N(CC)C(=S)N1NC(=O)c1ccccc1 (configuration not stated) do in these assays?
Autofluor counter: 5878; BoNT-F LC inh: 0.2; BoNT A protease: -0.1; FBA Mtb inh: 1.4; Anthrax LF prot: 0.3; GDH-TPI counter-1: 9.6

How did CCOc1cccc(C(=O)Nc2cccc(NC(=O)c3ccco3)c2)c1 do in these assays?
Autofluor counter: 4370; BoNT-F LC inh: -6.5; BoNT A protease: -0.9; FBA Mtb inh: 2.5; Anthrax LF prot: -5.3; GDH-TPI counter-1: 0.6

How did O=C(NCC1(c2ccccc2)CCOCC1)c1cccs1 do in these assays?
Autofluor counter: 3393; BoNT-F LC inh: 5.0; BoNT A protease: 0.4; FBA Mtb inh: 1.5; Anthrax LF prot: -5.9; GDH-TPI counter-1: 5.6

How did CCOC(=O)C1=C(C)OC(N)=C(C#N)C1c1ccccc1 (configuration not stated) do in these assays?
Autofluor counter: 4385; BoNT-F LC inh: 3.1; BoNT A protease: -0.8; FBA Mtb inh: 3.2; Anthrax LF prot: -0.1; GDH-TPI counter-1: 0.0

Results for COc1ccc(C(=O)COC(=O)c2cc(=O)[nH]c3ccccc23)c(OC)c1 ?
Autofluor counter: inconclusive; BoNT-F LC inh: -6.4; BoNT A protease: -7.1; FBA Mtb inh: 1.2; Anthrax LF prot: inconclusive; GDH-TPI counter-1: -1.1

Results for O=C(c1cn(-c2ccccc2)nc1-c1cccc(Br)c1)N1CCOCC1 ?
Autofluor counter: 2637; BoNT-F LC inh: -1.5; BoNT A protease: 0.3; FBA Mtb inh: 0.3; Anthrax LF prot: -0.2; GDH-TPI counter-1: 0.6

Screens deposited in PubChem by several laboratories.
